Assay results from PubChem BioAssay.
The source made the active and inactive calls.

Assays:
[1] = E. coli DRC41 culture turbidity changes, primary screen, E. coli filamentation inducer project, strain DRC41, OD650, 48 h (AID 1152);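 note: E. coli MC1000 strain DRC41 lacking acrAB efflux pump and sulA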; conditions: E. coli DRC41 (acrAB sulA), higher = more signal, called active from +8 up or from −8 down
[2] = small-molecule binders of probe aLefty1, primary screen, biochemical, small-molecule microarray, 635/667 nm fluorescence (AID 1153); conditions: higher = more signal;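 note: score merges spot fluorescence with signal-to-noise ratio from the scanned slide images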
[3] = PSAC antagonists in infected red cells, primary screen, cell-based, P. falciparum Indochina, OD700, 1 h (AID 1154); conditions: P. falciparum Indochina infected RBC osmotic lysis, higher = more signal, called active from +8 up or from −8 down
[4] = PSAC antagonists in infected red cells, primary screen, cell-based, P. falciparum Indochina, OD700, 2 h (AID 1155);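 note: lysis reports solute entry through the parasite surface anion channel PSAC; channel blockers reduce lysis of infected cells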; conditions: P. falciparum Indochina infected erythrocytes, osmotic lysis OD700; higher = more signal, called active from +8 up or from −8 down
[5] = osmotic lysis modulators in infected erythrocytes, primary screen, PSAC antagonist project, cell-based, P. falciparum Indochina, OD700, 3 h (AID 1156); conditions: higher = more signal, called active from +8 up or from −8 down
[6] = PSAC antagonists in infected red cells, primary screen, cell-based, P. falciparum Indochina, OD700, 18 h (AID 1157); conditions: P. falciparum Indochina infected erythrocytes, osmotic lysis OD700, 18 h; higher = more signal, called active from +8 up or from −8 down
[7] = modulators of S6 phosphorylation in cells, primary screen, cell-based, A549, cytoblot, luminescence, serum-stimulated (AID 1158); conditions: A549 phospho-S6 cytoblot, 5 h, higher = more signal;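 note: serum-stimulated A549 lung adenocarcinoma cells; signal is phosphorylated S6 detected by cytoblot immunostaining with HRP secondary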
[8] = target: NADPH oxidase 2 (Homo sapiens) (UniProt P04839); test: NOX2-dependent H2O2 signal modulators, primary screen, NOX inhibitor project, cell-based, HEK293-NOX2, PMA-stimulated, Amplex Red fluorescence (AID 1159); conditions: 45 min, higher = more signal, called active from +8 up or from −8 down; note: test concentration not given here
NADPH oxidase 2 (Homo sapiens), sequence (P04839 whole entry, looked up): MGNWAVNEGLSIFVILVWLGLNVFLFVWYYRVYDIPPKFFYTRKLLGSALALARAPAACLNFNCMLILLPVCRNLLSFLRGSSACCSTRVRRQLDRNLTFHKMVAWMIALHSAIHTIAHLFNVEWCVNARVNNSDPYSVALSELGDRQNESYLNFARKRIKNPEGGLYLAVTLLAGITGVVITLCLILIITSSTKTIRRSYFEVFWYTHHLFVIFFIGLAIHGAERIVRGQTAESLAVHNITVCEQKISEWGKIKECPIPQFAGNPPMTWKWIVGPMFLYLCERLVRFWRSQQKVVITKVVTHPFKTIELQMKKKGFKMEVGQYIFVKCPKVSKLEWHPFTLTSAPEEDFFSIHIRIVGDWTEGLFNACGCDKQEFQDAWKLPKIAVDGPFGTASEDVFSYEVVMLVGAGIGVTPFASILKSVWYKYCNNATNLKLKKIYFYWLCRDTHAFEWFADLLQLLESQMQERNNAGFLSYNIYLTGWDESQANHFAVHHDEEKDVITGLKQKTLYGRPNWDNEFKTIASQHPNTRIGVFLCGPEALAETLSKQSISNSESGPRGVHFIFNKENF

[9] = target: NADPH oxidase 4 (Homo sapiens) (UniProt Q9NPH5); test: NOX4-dependent H2O2 signal modulators, primary screen, NOX inhibitor project, cell-based, HEK293-NOX4, tetracycline-induced, Amplex Red fluorescence (AID 1160); conditions: 45 min, higher = more signal, called active from +8 up or from −8 down
NADPH oxidase 4 (Homo sapiens), sequence (Q9NPH5 whole entry, looked up): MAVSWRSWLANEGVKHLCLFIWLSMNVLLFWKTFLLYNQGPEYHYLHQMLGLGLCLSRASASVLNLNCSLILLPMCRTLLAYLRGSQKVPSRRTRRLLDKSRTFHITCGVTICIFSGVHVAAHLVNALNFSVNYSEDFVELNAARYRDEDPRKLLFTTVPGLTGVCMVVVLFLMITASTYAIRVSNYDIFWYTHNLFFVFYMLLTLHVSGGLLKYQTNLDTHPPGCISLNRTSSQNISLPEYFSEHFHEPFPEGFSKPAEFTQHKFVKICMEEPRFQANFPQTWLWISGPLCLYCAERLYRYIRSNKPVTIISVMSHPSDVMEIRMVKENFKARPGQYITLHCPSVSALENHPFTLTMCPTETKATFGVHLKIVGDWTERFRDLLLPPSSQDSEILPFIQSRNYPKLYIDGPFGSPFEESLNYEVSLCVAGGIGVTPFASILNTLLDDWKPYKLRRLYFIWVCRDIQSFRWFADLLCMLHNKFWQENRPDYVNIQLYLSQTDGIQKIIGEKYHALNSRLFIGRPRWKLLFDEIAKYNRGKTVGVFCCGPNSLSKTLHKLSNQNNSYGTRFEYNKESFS

[10] = target: NADPH oxidase 5 (Homo sapiens) (UniProt Q96PH1); test: NOX5-dependent H2O2 signal modulators, primary screen, NOX inhibitor project, cell-based, HEK293-NOX5, Amplex Red fluorescence (AID 1161); conditions: HEK293-NOX5, ionomycin, 45 min, higher = more signal
NADPH oxidase 5 (Homo sapiens), sequence (Q96PH1 whole entry, looked up): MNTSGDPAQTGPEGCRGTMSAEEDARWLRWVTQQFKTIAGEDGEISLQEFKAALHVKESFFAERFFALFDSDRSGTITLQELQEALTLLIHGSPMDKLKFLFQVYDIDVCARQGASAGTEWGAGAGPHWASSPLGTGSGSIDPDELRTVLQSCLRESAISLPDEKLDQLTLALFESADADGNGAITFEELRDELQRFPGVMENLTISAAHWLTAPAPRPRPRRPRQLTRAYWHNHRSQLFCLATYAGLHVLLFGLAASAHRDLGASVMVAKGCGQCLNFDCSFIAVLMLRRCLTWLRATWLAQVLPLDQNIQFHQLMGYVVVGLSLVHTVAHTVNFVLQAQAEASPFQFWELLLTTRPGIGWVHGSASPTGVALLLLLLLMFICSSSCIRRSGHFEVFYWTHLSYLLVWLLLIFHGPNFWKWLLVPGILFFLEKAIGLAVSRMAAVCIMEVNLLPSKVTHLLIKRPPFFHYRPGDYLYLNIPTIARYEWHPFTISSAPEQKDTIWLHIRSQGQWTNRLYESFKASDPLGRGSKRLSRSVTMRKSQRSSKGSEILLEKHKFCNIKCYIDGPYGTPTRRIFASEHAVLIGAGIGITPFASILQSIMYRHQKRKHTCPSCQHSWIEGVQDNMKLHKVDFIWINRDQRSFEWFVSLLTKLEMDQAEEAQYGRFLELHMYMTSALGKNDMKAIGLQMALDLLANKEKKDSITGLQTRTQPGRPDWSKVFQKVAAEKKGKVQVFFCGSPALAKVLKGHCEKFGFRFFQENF

[11] = A549 cell viability effects, profiling panel, calcein-AM fluorescence, 48 h, basal (AID 1162); conditions: higher = more signal; note: test concentration not given here
[12] = adipocyte viability effects, profiling panel, cell-based, 3T3-L1 adipocytes, calcein-AM fluorescence, 48 h, basal (AID 1163); conditions: 3T3-L1 adipocytes viability, higher = more signal; note: test concentration not given here
[13] = HepG2 cell viability effects, profiling panel, calcein-AM fluorescence, 48 h, basal (AID 1164); conditions: higher = more signal; note: test concentration not given here
[14] = MM1S cell viability effects, profiling panel, calcein-AM fluorescence, 48 h, basal (AID 1165); conditions: higher = more signal;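 note: viability of MM1S multiple myeloma cells under basal unstimulated conditions; test concentration not given here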
[15] = basal RPMI8226 viability, no added stimulus, profiling panel, cell-based, calcein-AM fluorescence, 48 h, PK04 Diversity Set (AID 1166); conditions: RPMI8226 myeloma viability, higher = more signal;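 note: cells grown under basal conditions without added stimulus; test concentration not given here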
[16] = basal HepG2 mitochondrial membrane potential changes, profiling panel, cell-based, JC-1 fluorescence, 24 h, 100 nL compound (AID 1167); conditions: higher = more signal; note: test concentration not given here
[17] = basal 3T3-L1 adipocyte mitochondrial potential changes, profiling panel, cell-based, JC-1 fluorescence, 3T3-L1 adipocytes, 24 h, 100 nL compound (AID 1168); conditions: JC-1 mitochondrial fluorescence, higher = more signal, called active from +8 up or from −8 down; note: test concentration not given here
[18] = basal RPMI8226 mitochondrial membrane potential changes, profiling panel, cell-based, JC-1 fluorescence, 24 h, 100 nL compound (AID 1169); conditions: RPMI8226 myeloma, JC-1 mitochondrial potential fluorescence, higher = more signal; note: test concentration not given here
[19] = basal MM1S mitochondrial membrane potential changes, profiling panel, cell-based, JC-1 fluorescence, 24 h, 100 nL compound (AID 1170); conditions: higher = more signal; note: test concentration not given here
[20] = A549 lung cancer cell viability effects, profiling panel, resazurin fluorescence, 24 h, PK04 Diversity Set (AID 1171); conditions: higher = more signal, called active from +8 up or from −8 down; note: test concentration not given here

SMILES | z-score [1] | composite z-score [2] | z-score [3] | z-score [4] | z-score [5] | z-score [6] | z-score [7] | z-score [8] | z-score [9] | z-score [10] | z-score [11] | z-score [12] | z-score [13] | z-score [14] | z-score [15] | z-score [16] | z-score [17] | z-score [18] | z-score [19] | z-score [20]
Cc1ccc(S[C@]2(C(=O)NCCCN(C)C)CC(=O)N(Cc3ccccc3Cl)[C@@H]2c2ccc(CO)cc2I)cc1 | 1.02 (inactive) | -0.0573 | 4.18 (inactive) | 0.987 (inactive) | 0.524 (inactive) | 0.498 (inactive) | -0.344 | 0.255 (inactive) | -1.15 (inactive) | 1.78 | 0.171 | 0.908 | -0.696 | -2.41 | -3.15 | 1.25 | 0.722 (inactive) | -0.351 | -0.984 | 0.515 (inactive)
CC(C)(C)N1CC=CC23O[C@@H]4/C=C\CCCOC(=O)C4[C@H]2C(=O)N(CCCCCCO)[C@@H]3C1=O (stereo not given in full) | 1.88 (inactive) | 0.0903 | 1.64 (inactive) | -0.353 (inactive) | 0.703 (inactive) | -0.331 (inactive) | 1.97 | 0.834 (inactive) | -0.0239 (inactive) | 2.04 | 0.0079 | 0.164 | 0.797 | 1.83 | -0.0296 | 1.17 | 1.04 (inactive) | 0.116 | -0.892 | 0.204 (inactive)
COCCOC(=O)N1C(=O)[C@@]2(c3cc(C#CCCO)ccc31)[C@H](C(=O)N1CCN(c3ncccn3)CC1)[C@H]1C(=O)O[C@H](c3ccccc3)[C@H](c3ccccc3)N1[C@@H]2c1ccc(O)cc1 | 1.35 (inactive) | -0.36 | 1.78 (inactive) | 0.133 (inactive) | 1.21 (inactive) | 0.684 (inactive) | 0.188 | 1.69 (inactive) | 1.21 (inactive) | 1.29 | 1.61 | 0.222 | 1.54 | 0.14 | 0.0881 | -0.141 | 0.339 (inactive) | -0.614 | -1.07 | 0.249 (inactive)
C=CCN1C(=O)[C@]2(O[C@H](CCn3cc([C@H](O)c4ccccc4)nn3)[C@@H]([Si](C)(C)c3ccc(OC)cc3)[C@@H]2C)c2cc(N3C(=O)c4cccc5cccc3c45)ccc21 | 0.443 (inactive) | -0.101 | 5.26 (inactive) | 1.59 (inactive) | 1.97 (inactive) | 0.889 (inactive) | 0.435 | 1.06 (inactive) | 1.11 (inactive) | 0.797 | -0.133 | -0.363 | -3.33 | -1.4 | -4.46 | 2.24 | 1.19 (inactive) | -1.02 | -1.33 | -1.7 (inactive)
